PP5 inh – inhibitors of human protein phosphatase 5 (PP5); P53041; purified PP5c, OMFP substrate fluorescence; inhibition, % at 6.7 µM; 0.18% of 320,000 active; AID 1987;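 active means inhibition above the campaign's mean inhibition across all tested compounds plus 3 SD, cut at about 9.5% in these data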;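 further: 0% = DMSO only and 100% = 100 µM cantharidin control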
Target sequence (P53041 whole entry, looked up): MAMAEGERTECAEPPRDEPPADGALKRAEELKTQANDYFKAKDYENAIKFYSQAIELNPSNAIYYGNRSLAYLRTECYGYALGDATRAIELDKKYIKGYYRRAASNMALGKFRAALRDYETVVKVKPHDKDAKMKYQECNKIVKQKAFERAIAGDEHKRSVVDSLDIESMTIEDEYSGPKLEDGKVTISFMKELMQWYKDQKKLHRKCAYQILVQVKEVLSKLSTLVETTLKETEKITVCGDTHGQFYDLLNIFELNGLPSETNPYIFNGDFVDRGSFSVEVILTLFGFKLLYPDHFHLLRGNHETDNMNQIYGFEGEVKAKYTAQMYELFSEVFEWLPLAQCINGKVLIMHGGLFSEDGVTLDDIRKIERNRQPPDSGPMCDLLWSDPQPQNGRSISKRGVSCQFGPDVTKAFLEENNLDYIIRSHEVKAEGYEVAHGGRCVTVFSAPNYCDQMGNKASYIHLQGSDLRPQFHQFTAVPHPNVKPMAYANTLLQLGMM
Mdm2-MdmX inh – human Mdm2/MdmX binding inhibition. 3% of 330,000 active. O15151+Q00987. SaOS-2 split-luciferase Mdm2/MdmX complementation, luminescence. inhibition, % at 8 µM;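 active means inhibition of at least 50% at 8 µM in the primary screen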
PP1 counter – counter-screen for PP5 inhibitors: inhibitors of human PP1-alpha | P62136 | purified PP1alpha, OMFP fluorescence | inhibition, % at 6.7 µM | 0.9% of 320,000 active;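 active means inhibition above the mean inhibition of all tested compounds plus 3 SD, computed separately for each screening campaign, cut at about 15% in these data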
Beta cell apopt – beta cell apoptosis inhibition | INS-1E cytokine-induced death, ATP luminescence, 48 h; percent of positive-control rescue, neutral wells zero | protection from apoptosis, % (test concentration not listed) | 0.8% of 300,000 active;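 active means Every replicate reaches about 75%, or at least half do and their mean reaches it too, limit read from the data; inconclusive means At least half of replicates reach the limit but their mean does not; inactive means Under half of replicates reach the limit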;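 further: 0% = cytokine-treated negative control wells and 100% = positive control rescue; higher means more ATP so stronger rescue from cytokine killing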
CSC inhib – cancer stem cell inhibition; cancer stem cell-like cells viability, luminescence; inhibition, % at 7.5 µM; 1.1% of 300,000 active; in the data active means inhibition above about 75%; inconclusive means no clear call, values can overlap the other calls; tested in HMLE shEcad cells
Calb FLC – affects C. albicans growth with fluconazole | AID 1979 | growth inhibition, % (test concentration not listed) | 0.57% of 300,000 active | C. albicans CaCi-2 (fluconazole-resistant clinical isolate) + fluconazole, Alamar Blue growth, 48 h;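 active means growth inhibition above about 58% in most replicates, limit read from the data, passing the limit was not always enough; inconclusive means exactly half the replicates above a set limit; inactive means most replicates below a set limit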;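 further: all wells also contain fluconazole at 8 µg/ml as a sub-toxic cotreatment; 0% = median of DMSO wells and 100% = median of geldanamycin control wells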
Mdm2 MdmX conf – human Mdm2/MdmX binding inhibition, confirmed. shares compounds with Mdm2-MdmX inh. luminescent assay. inhibition, % at 8 µM. 55% of 10,000 active; in the data active means inhibition above about 40%
FLuc counter – counter-screen for Mdm2/MdmX inhibitors: full-length luciferase | 77% of 6,200 active | SaOS-2 full-length luciferase counterscreen, luminescence | AID 504607 | inhibition, % at 8 µM | shares compounds with Mdm2-MdmX inh;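 active means mean inhibition at 8 µM reaching about 37%, which flags the compound as non-specific, limit read from the data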;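 further: p53-null SaOS-2 cells with luciferase driven by a doxycycline-inducible promoter; compound on cells about two nights before reading with doxycycline added after day one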
Active calls of the source: *; ? = inconclusive; / = no result given; + = active, no number. Only some compounds are listed: those with a hit (about 4.9% of all), similar ones and a draw of the others.

SMILES	PP5 inh	Mdm2-MdmX inh	PP1 counter	Beta cell apopt	CSC inhib	Calb FLC	Mdm2 MdmX conf	FLuc counter
Cc1cccc(NC(=O)c2nc[nH]c2C(=O)N[C@H](C)c2ccccc2)c1	7.3	56.7*	3.0	1.7	?	/	37.8	49.6*
COc1c2c(cc3oc(=O)c4c5ccc(O)cc5oc4c13)OC(C)(C)CC2	1.9	81.4*	-4.9	6.5	-10.3	-6.8	62.6*	+
OCC[C@@H]1C[C@H](O)[C@@H](O)[C@]2(OCc3ccccc32)O1	-0.4	-15.4	-0.9	-2.7	0.0	-6.0	/	/
O=C(C[C@H]1C[C@H](C(=O)N2CCOCC2)[C@@]2(CCC3CCCC3)c3[nH]c4cc(-c5ccco5)ccc4c3CCN2C1=O)NCCc1ccccn1	/	81.1*	/	/	/	/	-0.3	/
CC1CC(C)CN(CCCNC(=O)c2ccc3c(c2)N(Cc2ccccc2)C(=O)c2ccccc2S3=O)C1 (stereo not drawn)	3.1	64.2*	-2.5	7.4	8.1	5.2	40.8*	69.4*
CCN1C(=O)c2cccc3c(S(=O)(=O)N4CCC(C)CC4)ccc1c23	0.9	82.8*	0.0	-9.3	-11.9	/	42.5*	82.7*
O=C1CN(C(=O)c2ccccc2)c2ccccc2N1	-3.9	-7.4	-0.2	-6.9	8.7	5.0	/	/
COc1ccc(Cl)cc1NC(=O)CCNS(=O)(=O)c1cccc2nonc12	-0.2	17.2	-2.0	-3.1	/	0.0	/	/
COc1cc(C(CCN2CCOCC2)c2c(OC)cc(OC)c3c(-c4ccccc4)cc(=O)oc23)cc(OC)c1OC (stereo not drawn)	/	30.7	/	/	/	/	/	/
CCCCCCOC(=O)C(C#N)c1nc2ccccc2nc1N1CCN(CC)CC1 (stereo not drawn)	0.5	59.7*	0.5	4.7	25.5	25.9	31.6	69.7*
CC(=O)c1c(C)[nH]c(C(=O)OCc2c(F)cccc2Cl)c1C	0.7	36.1	0.5	-6.3	/	-8.2	/	/
COC(=O)c1ccccc1Nc1ccccc1	2.8	23.1	-2.3	0.8	3.7	5.5	/	/
CCC1CCCCN1C(=O)CCCOc1ccccc1 (stereo not drawn)	0.6	1.3	-0.6	-4.1	2.2	2.4	/	/
CN(Cc1ccccc1)C(=O)c1cccc(NC(=O)C2CCCN(C(=O)OC(C)(C)C)C2)c1 (stereo not drawn)	/	16.0	/	-6.2	-10.2	/	/	/
O=C(NCc1ccccc1)c1cccnc1Sc1ccccc1	1.4	3.2	-0.7	/	/	8.3	/	/
COc1ccc(C(=O)Nc2sc3c(c2C(=O)O)CC(C)(C)OC3)cc1	0.1	3.2	-4.5	-8.9	50.8	-13.6	/	/
C/C(=N\NC(=O)c1nnn(-c2nonc2N)c1-c1cccs1)c1ccc(C)cc1	5.2	70.6*	-3.6	2.1	-2.4	-0.4	2.2	/
COc1ccc(-c2oc(=O)c3cc(OC)c(OC)cc3c2C#C[C@]2(O)CC[C@H]3[C@@H]4CCc5cc(OC)ccc5[C@H]4CC[C@@]32C)cc1	/	69.8*	/	-2.3	-0.3	/	9.8	/
CN(C)/C=C1/N=C(c2ccccc2)OC1=O	-0.5	20.6	-2.9	-1.2	-12.0	-15.6	/	/
CCCCN(C(=O)C1CC1)C1CCS(=O)(=O)C1 (stereo not drawn)	-1.9	21.6	1.2	-8.7	0.2	-2.9	/	/
Cc1ccc(C(=O)Nc2c(C(=O)NCc3ccco3)cnn2-c2ccccc2)cc1	-2.1	15.4	-2.7	-7.8	-25.1	13.3	/	/
O=C1c2cccc3c([N+](=O)[O-])ccc(c23)C(=O)N1c1ccccn1	0.6	96.3*	3.6	/	105.0*	7.0	62.8*	15.2
COc1ccc(NC(=O)CC2Nc3cc(C)c(C)cc3NC2=O)c([N+](=O)[O-])c1 (stereo not drawn)	-0.8	88.4*	1.1	19.5	53.3	-7.1	6.8	/
CC(Nc1nc(-c2ccc(F)cc2)cs1)c1nc2cc(Cl)c(N3CCCCC3)cc2n1CCCO (stereo not drawn)	4.2	74.8*	10.1	16.1	26.9	-21.6	17.6	/
O=C(CCCc1nc2ccccc2s1)NC(c1ccccc1)c1ccccc1	-0.1	12.2	-3.7	3.0	-29.0	3.5	/	/
SMILES	PP5 inh	Mdm2-MdmX inh	PP1 counter	Beta cell apopt	CSC inhib	Calb FLC	Mdm2 MdmX conf	FLuc counter
O=C(C1CCN(Cc2ccc(Cl)cc2)CC1)N1CCN(C(c2ccccc2)c2ccccc2)CC1	5.1	56.5*	5.8	33.4	64.2	7.3	25.1	/
CC(C)OC(=O)c1sc2nc(-c3ccccc3)ccc2c1N	3.9	52.0*	3.0	4.4	6.9	12.5	44.5*	180.1*
C=CCOC(=O)C(=O)/C=C/c1csc2ccccc12	1.1	16.1	8.7	4.7	-0.7	8.4	/	/
COc1ccccc1N(C)S(=O)(=O)c1ccc(Cl)c(C(=O)NNC(=O)c2ccccc2O)c1	3.1	35.3	-4.6	-8.2	24.2	29.4	/	/
CCCCCCOC(=O)C(C#N)c1nc2ccccc2nc1N1CCOCC1 (stereo not drawn)	1.7	12.2	1.2	3.8	45.2	-10.2	/	/
COc1cccc(CC(=O)OCC(=O)NCC(=O)Nc2cccc(C)c2C)c1	-1.5	-6.3	-2.2	-5.3	-2.7	-4.4	/	/
Cc1ccc(NC(=O)CSC2=C(C#N)C(c3ccco3)C3=C(CCCC3=O)N2)cc1 (stereo not drawn)	5.5	-7.5	10.5	-12.1	24.1	-3.3	/	/
O=S(=O)(Nc1cc(S(=O)(=O)N2CCOCC2)ccc1NCC1CCCO1)c1ccccc1F (stereo not drawn)	2.3	11.7	-5.8	0.0	/	/	/	/
COc1cc([N+](=O)[O-])cc(/C=N/NC(=O)c2cccnc2)c1O	2.9	55.5*	0.9	-7.5	-4.5	8.6	52.4*	51.0*
Cc1ccc2nc3c(c(Nc4ccc5c(c4)OCCO5)c2c1)CCC3	2.6	56.1*	0.6	21.1	-0.7	11.4	15.1	/
COc1cc(OC)c2c(-c3ccccc3)cc(=O)oc2c1C(CCN1CCCC1)c1ccc2c(c1)OCO2 (stereo not drawn)	1.9	81.2*	3.7	3.0	15.2	-17.9	13.8	/
CC(C)(C)CN1CCN(CC#Cc2ccccc2)CC1CCO (stereo not drawn)	6.6	5.5	-6.9	-1.8	-5.0	-4.1	/	/
CC(=O)NS(=O)(=O)c1ccc2sc(C)nc2c1	0.0	19.8	11.3	-0.8	-16.1	-0.5	/	/
COc1cc(-c2noc(C)c2/C=C/c2cccc([N+](=O)[O-])c2)cc(OC)c1OC	3.0	78.9*	0.5	24.9	63.9	2.4	74.7*	83.8*
O=C(CCl)Nc1cccc(-c2cnc3ccccc3n2)c1	0.2	97.4*	-1.9	-2.9	41.3	-0.3	99.5*	55.1*
COc1ccc(C(=O)OCC(=O)NC2CCCCCC2)cc1OC	1.8	27.7	-2.4	-8.8	/	/	/	/
C/C(=N\NC(=O)c1cc2ccccc2cc1O)c1ccccn1	1.0	52.8*	6.2	98.7*	-9.5	99.9*	54.1*	24.3

Bioassay records deposited in PubChem by several laboratories.
